Activity data for 15 compounds are collected here from PubChem BioAssay (NCATS).

Molecules are shown by their SMILES. Several values for one entry are separate records, joined by “and”; a condition that tells them apart may be missing. Equal entries are not always repeated.

For the assay, the target named is Nicotinamide N-methyltransferase (Homo sapiens) (UniProt P40261). Kind of assay: Confirmatory Screen for Target Class Profiling of Small Molecule Inhibitors of Methyltransferases (AID 1745852). As to conditions: MTase-Glo luminescence, SAH detection, recombinant enzyme; measured here: NNMT max response; stronger effect = lower value.
Chain of Nicotinamide N-methyltransferase (Homo sapiens) (P40261 whole entry, looked up): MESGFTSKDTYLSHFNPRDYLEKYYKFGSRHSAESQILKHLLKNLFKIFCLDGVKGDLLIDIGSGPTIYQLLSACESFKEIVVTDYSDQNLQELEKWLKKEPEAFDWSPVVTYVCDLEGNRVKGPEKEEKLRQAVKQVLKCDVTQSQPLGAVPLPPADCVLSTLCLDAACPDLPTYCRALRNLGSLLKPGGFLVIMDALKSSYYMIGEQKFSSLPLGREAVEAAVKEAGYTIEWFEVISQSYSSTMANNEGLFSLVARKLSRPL
As to `Clc1ccc(C2(c3ccc(-c4cn[nH]c4)cc3)CCNCC2)cc1`, the activity is -22.3%.

Turning to `c1ccc(-c2oc3ncnc(NC[C@@H]4CCCO4)c3c2-c2ccccc2)cc1`, the activity is -46.6%.

With `CN1CCc2c(n(Cc3ccc(C(=O)NO)cc3)c3ccccc23)C1`, the activity is -0.568%.

Take `CNC(=O)c1ccc2c(C(=Nc3cccc(CN(C)C)c3)c3ccccc3)c(O)[nH]c2c1`: the activity is -21.7%.

Consider `Nc1[nH]nc2nnc(-c3c(-c4ccccc4)nn4ccccc34)cc12`, for which the activity is -76.8%.

In the case of `NS(=O)(=O)c1ccc(Nc2nc(OCC3CCCCC3)c3[nH]cnc3n2)cc1`, the activity was -73.9%.

With `c1cc(OCCN2CCCCC2)cc(-c2n[nH]c3ccc(-c4ncn[nH]4)cc23)c1`, the activity is -12.9%.

Turning to `Cc1ccccc1-n1c(Cn2nc(-c3cccc(O)c3)c3c(N)ncnc32)nc2cccc(C)c2c1=O`, the activity is -28.8%.

Turning to `CC(C)CNc1ccnc(NCc2csc(-c3ccccc3)n2)n1`, the activity is -34.7%.

Consider `CC1(COc2ccc3c(c2)ncn3-c2ccc3cccc(N4CCC(N)CC4)c3n2)COC1`, for which the activity is -29.9%.

On to `CCN1CCC(n2cc(CNc3cc(Cl)c4ncc(C#N)c(Nc5ccc(F)c(Cl)c5)c4c3)nn2)CC1`, for which the activity is -81.6%.

Turning to `Nc1ncnc2c1c(-c1cccc(OCc3ccccc3)c1)cn2C1CC(CN2CCC2)C1` (stereo not given), the activity is -29.1%.

As for `Cc1ccc2c(c1)c1c(n2CCc2ccc(C)nc2)CCN(C)C1`, the activity is -13.3%.

Take `CN(C)CCCNC(=O)c1ccc(-c2cc(O)c3ncccc3c2)cc1`: the activity is -0.93% and -8.84%.

With `CNC1CCC(N(Cc2cccc(-c3ccncc3)c2)C(=O)c2sc3ccccc3c2Cl)CC1` (stereo not given), the activity was -65.2%.
